Gal4-VP16 FLuc – counter-screen for ROR gamma inhibitors: Gal4-VP16 reporter. actives 3.5% (n = 310,000). AID 2546. Potency, µM (series often up to 53.6 µM), actives largely listed as inhibitors. Drosophila S2 Gal4-VP16 UAS-luciferase, luminescence, 20 h;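 note: Gal4-VP16 expression switched on by copper sulfate through the metallothionein promoter; nearly all actives have a fitted effect of over 50% in size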
Luc counter – blocks Kinase-Glo luciferase, a counter-screen artifact | Q27757 | Kinase-Glo luciferase, ATP luminescence, 8 min | Potency, µM (top dose mostly 38.3 µM), hits mostly inhibitors | actives 0.28% (n = 200,000) | AID 1379; note: nearly all actives have a fitted effect of over 60% in size
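Luminescence was the read-out, taken after 8-minute incubation at ambient temperature. Luciferase turned over luciferin with 10 uM ATP in imidazole pH 7.2 buffer containing KCl, MgCl2, Tween 20 and BSA.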
RORg inh – inhibitors of mouse ROR gamma transcriptional activity. AID 2551. actives 5.4% (n = 310,000). P51450. Drosophila S2 Gal4-RORgamma UAS-luciferase reporter, 20 h. Potency, µM (titrated, usually from 53.6 µM), usual class: inhibitors; note: nearly all actives have a fitted effect of over 60% in size
Target sequence (P51450 whole entry, looked up, the tested form may be a part): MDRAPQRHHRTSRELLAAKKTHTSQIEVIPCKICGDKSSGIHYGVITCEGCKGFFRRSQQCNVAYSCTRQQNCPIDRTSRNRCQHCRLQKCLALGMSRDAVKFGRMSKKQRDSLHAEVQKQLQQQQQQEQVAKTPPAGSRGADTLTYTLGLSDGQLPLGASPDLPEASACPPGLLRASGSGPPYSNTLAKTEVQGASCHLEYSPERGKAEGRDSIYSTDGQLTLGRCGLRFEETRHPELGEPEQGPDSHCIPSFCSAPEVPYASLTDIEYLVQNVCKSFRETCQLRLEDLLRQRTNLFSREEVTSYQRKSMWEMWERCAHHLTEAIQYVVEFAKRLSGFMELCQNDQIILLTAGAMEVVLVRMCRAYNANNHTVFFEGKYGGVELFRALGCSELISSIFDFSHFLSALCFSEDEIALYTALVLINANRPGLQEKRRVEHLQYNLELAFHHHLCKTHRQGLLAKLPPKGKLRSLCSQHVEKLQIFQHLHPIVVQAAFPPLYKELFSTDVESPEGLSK
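Luminescence from a UAS-regulated Photinus luciferase reporter in stably transfected Drosophila Schneider cells is measured; decreased signal marks ROR gamma inhibition. Fusion expression is induced by 700 uM copper sulfate for 20 hr.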
A number is an active result; n = inactive; u = inconclusive; x = no result given; [ ] = dose if it differs, or a comment. Most compounds without a hit are left out; they make up all but 6.4% or so of the library. Calls come from the whole dose curve; as a rule, active = well fitted curve in the direction sought with a large enough effect; inconclusive = small, poorly fitted or top-dose-only effect, or another doubt; inactive = no such curve, though single readings can be large; an effect the other way counts as inactive or inconclusive.

SMILES | Gal4-VP16 FLuc | Luc counter | RORg inh
O=c1c2c(nc3n1CCCCC3)sc1c(O)c(Br)ccc12 | 4.5µM | n | 8.9µM
CCOc1ncccc1C(=O)Nc1ccc(C)cn1 | n | x | n
CCC1=C2CC[C@H]3C(=O)NC(=O)[C@H]3[C@H]2[C@@]2(C)C(=NCC(=O)OC)OC(=O)N2C1=O | n | n | n
Cc1cc(OC(C)C(=O)NCCN2CCOCC2)c2c(C)cc(=O)oc2c1 (stereo not given) | n | x | n
Cc1cccnc1NCc1ccc(O)c2ncccc12 | 2.8µM | n | u
CC12COC3(C(=O)NCCc4ccccc4)CC1CCC32C (stereo not given) | n | n | n
O=C(NNC(=S)NC(=O)c1ccccc1[N+](=O)[O-])c1ccccc1[N+](=O)[O-] | n | n | n
Cc1cc(NC(=O)c2ccc(Cn3nc(C)c(Br)c3C)o2)no1 | n | n | n
Oc1ccc(Cl)cc1C1=NNC(c2cc(Br)cc3c2OCOC3)C1 (stereo not given) | u | n | 7.9µM
Cc1ccc(-c2nc(CSCC(=O)N3CCCC3)c(C)o2)cc1 | n | n | n
Cn1c(/C=N/NC(=O)c2ccccc2Br)nc2ccccc21 | n | n | n
COc1ccc2oc(C(=O)NC(C)(C)C)c(C)c2c1 | n | n | u
CC(C)Cn1c(/C=C/c2ccco2)nc2ccccc21 | u | n | 11.2µM
Cc1cc(N2C(=O)C3C4CC(c5ccccc5)C(C4)C3C2=O)no1 (stereo not given) | n | n | n
Cc1cc(=O)n2[nH]c(-c3ccc(C(C)(C)C)cc3)cc2n1 | 22µM | n | u
O=C(CC(Nc1ccc(Cl)cc1)C(=O)O)c1ccccc1 (stereo not given) | 5.01µM | n | 5.01µM
Cc1ccc(C(=O)CCC(=O)Nc2ccccc2C)c(C)c1 | n | x | n
O=C1/C(=C/c2ccco2)SC(=S)N1CC1CCCO1 (stereo not given) | n | x | n
C/C(=N\NC(=O)c1ccccc1)c1ccc2c(c1)OCO2 | u | n | n
CN(CC(=O)Nc1ccc(F)cc1)C(=O)COC(=O)CN1C(=O)NC2(CCCC2)C1=O | n | x | n
CC1CCN(C(=O)c2[nH]cnc2C(=O)N[C@@H](C)C(=O)OC(C)(C)C)CC1 | n | x | n
C=CC[n+]1c(/C=C2\C=Cc3cc(C)ccc3N2CC)ccc2ccccc21 | 3.16µM | n | u
O=C(NC(=S)N1CCOCC1)c1ccc([N+](=O)[O-])cc1 | 2.24µM | n | 1.41µM
COc1cc(/C(C)=N/NC(=S)NC(C)C)cc(OC)c1OC | 5µM | n | 3.2µM
O=C(O)CN1C(=O)/C(=C\c2cn(CC(=O)N3CCOCC3)c3ccccc23)SC1=S | n | n | n
SMILES | Gal4-VP16 FLuc | Luc counter | RORg inh
NC(=S)Nc1ccc2cc[nH]c2c1 | n | n | n
O=c1[nH]cnc2scc(-c3ccc(-c4ccccc4)cc3)c12 | u | n | n
O=C(CCSc1nc2ccccc2s1)N/N=C/c1c(O)ccc2ccccc12 | 1µM | n | 1.4µM
Cc1cc(NC(=O)C2CCC2)n(-c2ccccn2)n1 | n | n | n
Cc1ccccc1C(=O)NC(=S)N(CCO)Cc1ccccc1 | 2.82µM | x | 2µM
CSCCC(NS(=O)(=O)c1ccc(Cl)cc1)C(=O)OCC(=O)c1c(C)[nH]c2ccccc12 (stereo not given) | 15.8µM | n | u
CCCCCCn1c(=O)c(Cc2ccccc2)c(O)c2ccccc21 | n | n | n
Nn1cnnc1N/N=C/c1cc(Br)cc(Br)c1O | 13µM | n | 10µM
COc1cccc(C(=O)NN/C(C)=C/C(=O)C(F)(F)C(F)(F)C(F)(F)F)c1 | 13µM | n | 13µM
CN(C)c1ncc2nc(-c3ccc(F)cc3)c(=O)n(C[C@H]3CCCO3)c2n1 | n | x | n
COc1cc(C(=O)N/N=C(\C)Cc2ccccc2)cc(OC)c1OC | n | n | u
O=C(CCN1CCCCO1)N1CCCC(Nc2ccc(F)cc2)C1 (stereo not given) | n | x | n
COC(=O)c1[nH]c2cc(OC)ccc2c1NC(=O)c1c(F)cccc1F | n | x | n
O=C1C(CCCNC(=S)NCc2ccccc2)NC(=S)N1Cc1ccccc1 (stereo not given) | u | n | 22µM
C=C(C)C1CC=C(C)/C(=N/NC(=O)c2cccc([N+](=O)[O-])c2)C1 (stereo not given) | n | n | n
CC(=O)N[C@H](Cc1ccc(O)cc1)C(=O)O | x | n[7.66 µM] | x
CCC(NC(=O)COc1cc2c(c3oc(=O)c(C)c(C)c13)CCC(C)(C)O2)C(=O)O (stereo not given) | n | x | n
CN1CCN(CCC(=O)N/N=C/c2ccccc2F)CC1 | n | x | n
COc1cccc2cc(C(C)N(CCCN3CCOCC3)C(=S)Nc3ccc(C)cc3)oc12 (stereo not given) | n[10 µM] | n | n
Cc1ccc(-c2cc(-c3ccccc3[N+](=O)[O-])[nH]n2)c(O)c1 | u | n | 18µM
COc1cc(NC(=S)NC(=O)c2ccccc2C)ccc1NC(=O)c1cccs1 | 8.91µM | n | 2.51µM
CCCc1cc(N2CCN(C(=O)c3ccco3)CC2)n2c(nc3ccccc32)c1C#N | n | n | 4.5µM
OC[C@@H](O)C(O)[C@H](O)[C@H](O)CO (stereo not given in full) | n | x | n
COc1cc(OC)cc(C(=O)Nc2nnc(NC(=S)Nc3ccccc3)s2)c1 | u | n | 0.631µM
CC(C)Cc1nnc(NC(=O)CC(=O)Nc2ccccc2C(=O)O)s1 | n | n | n
SMILES | Gal4-VP16 FLuc | Luc counter | RORg inh
CC(C)(C)C(=O)N1CCN(c2nc3ccccc3o2)CC1 | n | n | n
COC(=O)C1=C(C)N(Cc2ccccc2)C(=O)N[C@H]1c1cccc(C(F)(F)F)c1 | n | n[7.66 µM] | n
COc1ccc(CCN(Cc2ccccn2)C(=S)Nc2cccc(C)c2)cc1OC | n | n | 10µM
O=C(CSc1nccn1-c1ncc(C(F)(F)F)cc1Cl)c1ccc(Br)cc1 | u | n | 11µM
Cc1ccc(NC(=O)CCC(=O)N/N=C/c2ccc(O)cc2O)cc1 | n | x | n
CCOC(=O)N1CCC(N(CCN(C)C)C(=S)Nc2cccc(OC)c2)CC1 | n | n | u
CC(=O)c1cccc(NC(=O)c2cc(Cl)sc2Cl)c1 | n | n | n
CC(C)CNC(=O)CC(=O)N/N=C/c1cccs1 | n | n | n
Cc1ccc(OCc2nnc(SCC(=O)CC(=O)Nc3ccccc3)o2)cc1 | u | n | 12.6µM
COc1ccc(NC(=S)NCC(O)c2ccccc2)c(OC)c1 (stereo not given) | n | n | n
CCCCN(C(=O)NCCCCCCNC(=O)N(CCCC)C1CCS(=O)(=O)C1)C1CCS(=O)(=O)C1 (stereo not given) | n | x | n
Cc1ccc(CNC(=O)C2CCCN(S(=O)(=O)c3ccc(F)cc3)C2)cc1 (stereo not given) | n | x | n
Cc1nc2cnc(N3CCOCC3)nc2n(Cc2ccc(F)cc2)c1=O | n | x | n
CCOC(=O)C1=C(Cc2ccc(Cl)cc2)C(=O)c2ccccc2C1=O | u | n | 8.9µM
O=C1CCN1C1(C(=O)NC2CCCCC2)CCCC1 | n | n | n
CCSc1nnc([C@H](Cc2ccccc2)NC(=O)OC(C)(C)C)o1 | n | n | n
Cc1ccc(CNc2nc(C)nc3sc4c(c23)CCC4)cc1 | n | n | n
CCCCC(=O)NC(c1ccccc1)c1ccc2cccnc2c1O (stereo not given) | 2.51µM | x | 1.26µM
CC1(C)C2CC=C(/C=N/n3cnnc3)C1C2 (stereo not given) | n | n | n

Screening data (PubChem BioAssay)
